Screens (PubChem)
The list is not random: actives were taken first. Their share in the collection is about 2.6%.
BRCA1 expr up: activators of BRCA1 expression | MCF7-BRCA1-FFLuc reporter, luminescence, 48 h; response scale: scaled: vehicle 0%, 10 µM genistein 100% | Potency, µM (titrated, usually from 46.1 µM), actives largely listed as activators | AID 624202 | 380,000 tested, 1.1% active; note: nearly all actives have a fitted effect of over 80% in size
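Reporter cells (MCF7, BRCA1 promoter-firefly luciferase) received library compounds across a concentration series for 48 h. End-point luminescence was measured and concentration-effect curves derived after normalization.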
GLP1R cytotox: cytotoxicity counter-screen for GLP-1 receptor inverse agonists; Potency, µM (series often up to 38.3 µM), usual class: inhibitors; AID 624418; HEK293 cAMP-luciferase reporter cells, luminescence, 24 h; 410,000 tested, 0.13% active;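 note: loss of luciferase light is scored as toxicity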
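Here, cytotoxicity is scored as loss of luminescence. The MLSMR collection was tested on cells seeded in medium containing 10% Nu serum, with a 24 hr compound exposure preceded by 12 hours of culture.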
GLP1R inv ag: inverse agonists of human GLP-1 receptor | P43220 | HEK293 GLP-1R CRE-luciferase, luminescence, 24 h; GLP-1R form is constitutively active | Potency, µM (series often up to 38.3 µM), usual class: inhibitors | 410,000 tested, 1.6% active | AID 624417; note: nearly all actives have a fitted effect of over 55% in size
Target sequence (P43220 whole entry, looked up): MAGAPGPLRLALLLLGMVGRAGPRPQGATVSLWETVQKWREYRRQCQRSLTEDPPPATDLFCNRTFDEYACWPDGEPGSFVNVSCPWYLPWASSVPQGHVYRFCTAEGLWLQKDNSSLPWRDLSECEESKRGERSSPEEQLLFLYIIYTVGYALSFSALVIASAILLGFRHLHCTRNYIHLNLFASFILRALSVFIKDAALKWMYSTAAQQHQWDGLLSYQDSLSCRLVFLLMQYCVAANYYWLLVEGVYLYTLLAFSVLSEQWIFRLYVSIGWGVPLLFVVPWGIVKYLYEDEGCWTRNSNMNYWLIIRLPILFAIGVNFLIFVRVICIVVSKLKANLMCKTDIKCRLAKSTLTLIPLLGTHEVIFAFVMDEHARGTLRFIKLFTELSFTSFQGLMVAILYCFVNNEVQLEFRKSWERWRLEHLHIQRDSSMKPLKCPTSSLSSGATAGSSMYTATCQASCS
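Readout was luciferase luminescence, measured 12 min after detection reagent at room temperature. Beforehand, GLP-1R reporter HEK293 cells had sat 12 h, then received compounds for 24 hr at 37 deg C.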
GLP-1R agonist: agonists of human GLP-1 receptor | P43220 | HEK293 GLP-1R CRE-luciferase, luminescence, 4-6 h; cells express a hypersensitive GLP-1R form | Potency, µM (highest dose often 45.6 µM), actives largely listed as activators | 380,000 tested, 0.007% active | AID 624172
Large screens that a line does not name were inactive. Calls come from the whole dose curve; as a rule, active = well fitted curve in the direction sought with a large enough effect; inconclusive = small, poorly fitted or top-dose-only effect, or another doubt; inactive = no such curve, though single readings can be large; an effect the other way counts as inactive or inconclusive.

CCn1c(=O)c(=O)n(CC)c2cc(N3CCCCC3)c(NC(=O)c3ccccc3OC)cc21	none (no result: BRCA1 expr up, GLP-1R agonist)
COc1cccc(CCc2ccccc2OCC(CN(C)C)OC(=O)CCC(=O)O)c1 (stereo not drawn)	none (no result: GLP1R cytotox, GLP1R inv ag)
O=C(Nc1ccnn1C1CCN(CCCC2CCCC2)CC1)c1ccccc1Cl	GLP1R inv ag 10µM
COc1ccccc1CCNC(=O)c1ccc(-c2nc(CSc3ccc(C)cc3)c(C)o2)cc1	GLP1R inv ag 10µM (no result: BRCA1 expr up, GLP-1R agonist)
CCn1c2c(c(=O)n3ncc(C(=O)N4CCN(c5ccc(Cl)cc5)CC4)c13)CN(Cc1ccc(OC)cc1)CC2	GLP1R inv ag inconclusive (no result: BRCA1 expr up, GLP-1R agonist)
O=C(CSc1oc(-c2ccccc2)nc1S(=O)(=O)c1ccc(Br)cc1)c1ccccc1	GLP1R inv ag inconclusive (no result: BRCA1 expr up, GLP-1R agonist)
C=Cc1ccc(CSc2nc(-c3ccccc3C)nc3c2Cc2c(CO)cnc(C)c2O3)cc1	none (no result: BRCA1 expr up, GLP-1R agonist)
N#CC(C#N)=NNc1ccc(S(=O)(=O)N2CCCCC2)cc1	GLP1R cytotox inconclusive, GLP1R inv ag 1.26µM
CC(=O)Oc1ccc(Cl)cc1CN(C(C)=O)C1CCCCC1	GLP1R inv ag 8.91µM
CCc1ccc(C(C)NC(=S)NCc2ccc(F)cc2)cc1 (stereo not drawn)	GLP1R cytotox inconclusive, GLP1R inv ag inconclusive
COc1cccc(/C=N/Nc2cc(-n3nc(C)cc3-c3ccccc3)ncn2)c1O	GLP1R cytotox 2.24µM, GLP1R inv ag 3.55µM
Cc1c(Cl)cccc1NC(=S)Nc1ccc(S(=O)(=O)Nc2ncccn2)cc1	none
O=C(NC1CCCC1)C(c1ccccc1F)N(C(=O)c1ccco1)C1CCCC1 (stereo not drawn)	GLP1R inv ag inconclusive
CN(C)CCCNc1oc(-c2ccccc2Cl)nc1S(=O)(=O)c1ccc(F)cc1	GLP1R inv ag inconclusive
COc1ccccc1NC(=O)Nc1nc(CC(=O)NCc2c(F)cccc2F)cs1	GLP1R cytotox inconclusive, GLP1R inv ag inconclusive
O=C(c1cc(-c2cccc(Br)c2)nc2ccccc12)N1CCCC1	GLP1R inv ag 10µM
COc1ccc2c(c1)CC/C(=C\Nc1ccc3c(c1)OCO3)C2=O	BRCA1 expr up 3.16µM
COc1cccc(-c2csc(N3CCN(CC(=O)NNC(=O)c4ccc(Br)cc4)CC3)n2)c1	GLP1R inv ag 11.2µM
COc1ccc(-n2c(C)nn(CCOc3ccccc3)c2=O)cc1	BRCA1 expr up 10µM
Cc1cc(C)nc(-n2nc(C)cc2NC(=O)CN2CCC(C)CC2)n1	GLP1R cytotox 5.01µM, GLP1R inv ag inconclusive
CCSc1nc2c(cnn2-c2ccccc2)c(=O)n1N	BRCA1 expr up 5µM
CC(C)Oc1ccc(CNS(=O)(=O)c2ccc(-c3cc(C(F)(F)F)on3)s2)cc1	none (no result: BRCA1 expr up, GLP-1R agonist)
COc1ccc(S(=O)(=O)NCc2ccc3c(c2)CCN3C(=O)c2ccc(C)cc2)cc1Cl	none (no result: BRCA1 expr up, GLP-1R agonist)
Cc1ccc(-n2ncc3c(NC4CCCCC4)ncnc32)cc1	GLP1R inv ag 10µM (no result: BRCA1 expr up, GLP-1R agonist)
CC(=O)NNC(=O)c1[nH]c2ccc(Br)cc2c1-c1ccccc1	GLP1R inv ag 10µM
CCOC(=O)N1CCC(Nc2cc(C)nc3c(-c4ccccc4OC)c(C)nn23)CC1	GLP1R inv ag inconclusive
CC(C)(C)NC(=S)NC1CC1	none
Cc1ccc2nc3c(cc2c1)CN(Cc1ccco1)C(=NCC1CCCO1)S3 (stereo not drawn)	GLP1R inv ag 2.2µM
Cc1ccc(-n2c(C)nc3ccsc3c2=O)cc1	none
COc1ccc(SC[C@H](Cc2ccccc2)N2CC[C@@H](C)CCC2=O)cc1	GLP1R inv ag inconclusive
Cc1ccc2c(c1)C(=O)N1[C@H]3c4ccccc4OC[C@@H]3[C@H](c3ccccc3)[C@]1(C)C(=O)N2	GLP1R inv ag 11.2µM
Fc1ccc(NC(=S)Nc2cc(-c3ccccc3)[nH]n2)cc1Cl	GLP1R cytotox 13µM, GLP1R inv ag inconclusive
CC(C)(C)c1ccc(C(=O)NCC2CCCN2S(=O)(=O)c2ccccc2)cc1 (stereo not drawn)	GLP1R inv ag 5µM
CCn1cc(S(=O)(=O)c2cccc(Cl)c2)c(=O)c2cc(F)c(N3CCN(c4ccccc4)CC3)cc21	none (no result: BRCA1 expr up, GLP-1R agonist)
CC1=C(C(=O)Nc2cccnc2)C(c2cccc(O)c2)n2nc(SCc3ccccc3)nc2N1 (stereo not drawn)	none (no result: BRCA1 expr up, GLP-1R agonist)
C/C(=N\OCc1ccc(C#N)cc1)c1ccc(S(=O)(=O)N(C)C)cc1	BRCA1 expr up 7.1µM
